Source: PubChem BioAssay AID1626 (SRMLSC, 2009)
Out of some 220,000 compounds screened, about 2,000 (0.91%) were called active. Not shown: some 2% with an inconclusive outcome. Cut-off read from the data, not from the text of the source: inconclusive = inhibition above about 80% without an active follow-up result; inactive = below that; test concentration not stated here. These entries were drawn from the full list. Potency and affinity values are given separately.

Assay: M. tuberculosis H37Rv growth inhibitors, H37Rv strain (AID 1626);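 note: bacteria incubated seven days before Alamar blue readout; 0% = bacteria only wells and 100% = bacteria with antibiotic wells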
Conditions: active compounds read high, concentration not given here
For CCCC(=O)Nc1cc(C(=O)O)ccc1Sc1ccc(C)cc1, the inhibition was -4.31% (inactive). With COC(=O)CCC(=O)NC(=S)Nc1cc(Cl)ccc1Cl the inhibition was -5.76% (inactive). With O=C(CSCc1ccccc1)Nc1ccc2c(c1)C(=O)NC2=O the inhibition was -3.24% (inactive). In the case of N#C/C(=C\c1ccc([N+](=O)[O-])cc1)c1ccccn1, the inhibition is reported as 7.55% (inactive). For NC(CO)(CO)COCc1ccccc1, the inhibition was 5.19% (inactive). In the case of O=C(/C=C/c1ccccc1[N+](=O)[O-])c1ccc(F)cc1, the inhibition is reported as 49.5% (inactive). With O=C(O)/C=C/c1ccccc1[N+](=O)[O-] the inhibition was -15.1% (inactive). For Cc1ccc(C(=O)/C=C/c2ccc(-c3ccc(C)cc3)o2)cc1, the inhibition was 88.2% (inactive). With Cc1ccc(/C=C/C(=O)c2ccccc2)cc1 the inhibition was 10.3% (inactive). With O=C(/C=C/c1ccc(-c2ccccc2)o1)c1ccccc1 the inhibition was 12.6% (inactive). For Cc1ccc(C(=O)/C=C/C(=O)O)cc1, the inhibition was 1.06% (inactive). For Cc1ccc(C(=O)/C=C\NCc2ccccc2)cc1, the inhibition was 2.13% (inactive). For Cc1ccc(/C=C/C(=O)c2ccc(C)cc2)cc1, the inhibition was 3.08% (inactive). With COc1ccc(-c2[nH]n(-c3ccc([N+](=O)[O-])cc3)c(=O)c2C=NCc2ccccc2)cc1 the inhibition was -1.64% (inactive). For C=CCC1(NC(C)c2ccccc2)CCCCC1 (centres undefined), the inhibition was -4.87% (inactive). With O=C(Nc1ccc(-c2noc(COc3ccccc3Cl)n2)cc1)c1ccco1 the inhibition was 0.69% (inactive). In the case of COc1cc(/C=C2/SC(=O)N(Cc3ccccc3Cl)C2=O)ccc1OCc1ccncc1, the inhibition is reported as 3.75% (inactive). In the case of COCCNC(=O)C(c1ccncc1)N(C(=O)c1sc(C)nc1C)c1cccc(C)c1 (centres undefined), the inhibition is reported as -4.16% (inactive). With Cc1ccc(NC(=O)c2cc3c(=O)oc4ccc(C)cc4c3s2)nc1 the inhibition was -3.16% (inactive). In the case of Cc1ccc2c(c1)CC1(CN2C)C(=O)NC(=O)N(CCc2ccccc2)C1=O (centres undefined), the inhibition is reported as -6.53% (inactive). With Cc1oc(CC(C)C)cc1C(=O)Nc1cccc2ccccc12 the inhibition was -8.7% (inactive). With Cn1c(=O)[nH]c(=O)c2c1nc(SCC(=O)Nc1ccccc1)n2Cc1ccccc1 the inhibition was 4.62% (inactive). For CCn1c(-c2cccnc2Cl)nc2cc(Cl)c(Cl)cc21, the inhibition was 13.1% (inactive). With CCOCCCn1c(=S)[nH]c2cc(C(=O)N3CCN(C)CC3)ccc2c1=O the inhibition was -9.01% (inactive). In the case of CCc1ccc(NC2CC(=O)N(CCc3ccc(OC)c(OC)c3)C2=O)cc1 (centres undefined), the inhibition is reported as 6.46% (inactive). For O=C(/C=C/NNC(=O)c1ccc(Cl)cc1)c1ccccc1, the inhibition was 2.77% (inactive). With O=C(/C=C/Sc1ncn[nH]1)c1ccc(Cl)cc1 the inhibition was 6.21% (inactive). With CCC(=O)NCCCc1nc(-c2ccccc2)no1 the inhibition was -4.65% (inactive). In the case of COc1ccccc1N1CCN(C(=O)Cn2nc3n(C)c4ccccc4n3c(=O)c2=O)CC1, the inhibition is reported as 0.2% (inactive). With COc1ccccc1NCC(=O)n1nc(C)cc1C the inhibition was -3.99% (inactive). For Cc1ccc(-c2csc(NC(=O)CSc3nc4ccccc4o3)n2)cc1, the inhibition was 65.3% (inactive). In the case of CCS(=O)(=O)c1ccc2oc(SCC(=O)NCCc3ccccc3)nc2c1, the inhibition is reported as 3.18% (inactive). In the case of O=C(CSc1nc2ccccc2o1)Nc1nncs1, the inhibition is reported as 2.93% (inactive). In the case of Cc1occc1-c1nnc(SCC(=O)Nc2ccccn2)o1, the inhibition is reported as 10% (inactive). With O=C(CSc1nc2ccccc2o1)Nc1ccccc1 the inhibition was -0.33% (inactive). With O=C(CSc1nc2ccccc2o1)c1ccccc1 the inhibition was 9.75% (inactive). With COc1ccc(CCNC(=O)CSc2nc3ccccc3o2)cc1 the inhibition was 96.4% (inactive). For Cc1occc1-c1nnc(SCC(=O)NCCc2ccccc2)n1Cc1ccccc1, the inhibition was -7.81% (inactive). With Cc1ccc(NC(=S)Nc2cc(C)on2)cc1 the inhibition was 4.76% (inactive). In the case of COc1ccc(NC(=O)C2CCCN(S(=O)(=O)c3cccc4nonc34)C2)cc1OC (centres undefined), the inhibition is reported as 0.88% (inactive). In the case of CCOC(=O)c1c(-c2ccc(C)s2)csc1N, the inhibition is reported as 3.65% (inactive). For Cc1nc2c(C#N)cnn2c2c1CCNN2C, the inhibition was -8.46% (inactive). With COc1ccccc1-c1cc(C(=O)N2CCN(c3ccc(F)cc3)CC2)no1 the inhibition was 4.4% (inactive). In the case of Cc1cccc(NC(=O)NNS(=O)(=O)c2ccc(F)cc2)c1, the inhibition is reported as 7.42% (inactive). With O=C(CN1CCN(C(=O)c2ccco2)CC1)N1CCc2[nH]c3ccccc3c2C1 the inhibition was 7.26% (inactive). For COc1ccc(C2CC(=O)C3=C(C2)Nc2ncnn2C3c2ccccc2)cc1 (centres undefined), the inhibition was -8.64% (inactive). For Cc1nnc(NC(=O)CSc2nc3ccccc3o2)s1, the inhibition was -1.02% (inactive). For O=C(CSc1nc2ccccc2o1)Nc1nc2ccccc2s1, the inhibition was -3.19% (inactive). With Cc1ccccc1Cn1nnc(-c2ccc(C(=O)O)cc2)n1 the inhibition was -5.85% (inactive). With N#Cc1cncc(-c2ccc3c(c2)OCCOCCOCCOCCOCCO3)n1 the inhibition was 5.9% (inactive). In the case of Nc1nc(-c2ccc3c(c2)OCCO3)cs1, the inhibition is reported as 78.2% (inactive). For Cc1ccc(-n2ncc3c2ncn2c(C)nnc32)cc1C, the inhibition was 14.5% (inactive). For CC(C)(C)C(=O)Nc1ccc(-c2csnn2)cc1, the inhibition was -0.28% (inactive). For NC(=O)c1ccc(-c2csnn2)cc1, the inhibition was 0.58% (inactive). For Cc1ccc(NC(=O)C(C)OC(=O)c2ccc(NS(=O)(=O)c3ccc(F)c(F)c3)cc2)cc1 (centres undefined), the inhibition was -2.38% (inactive). For Cc1nc2c(c(=O)n1CCC(C)C)c1nc3ccccc3nc1n2CC1CCCO1 (centres undefined), the inhibition was 2.15% (inactive). In the case of CC1CCN(S(=O)(=O)c2cccc(-c3cn4cc(Cl)ccc4n3)c2)CC1, the inhibition is reported as -1.37% (inactive). With O=C(O)CCN1C(=O)C2C3c4ccccc4C(c4ccccc43)[C@@H]2C1=O (some centres undefined) the inhibition was -2.72% (inactive). In the case of CC(=O)Nc1ccc(NC2=Nc3ccccc3N3C2=Nc2c(c(C)nn2-c2ccccc2)C3c2ccccc2)cc1 (centres undefined), the inhibition is reported as 75.1% (inactive). For Cc1ccccc1-n1nc(C)c2c1N=C1C(Cl)=CC(Cl)=CN1C2c1ccc(C(=O)O)cc1 (centres undefined), the inhibition was -4.15% (inactive). In the case of CCCc1nnc(NC(=O)OCC)s1, the inhibition is reported as 4.01% (inactive). For CC(NC(=O)C1CC1)C(c1cccs1)N1CCOCC1 (centres undefined), the inhibition was 4.47% (inactive). With O=C(CSc1nnc(Cc2ccccc2)o1)c1ccc(F)cc1 the inhibition was 6.24% (inactive). With Cn1c(NC(=O)/C=C/c2ccco2)cc(=O)n(C)c1=O the inhibition was -0.44% (inactive).
